These results are taken from publication PMC5700166.

Common to all, as to test: protein-binding microarray (PBM); PBM: ~300 nM protein, 6 mM HEPES pH 7.8, 80 mM KCl, 0.5 mM EDTA, 0.5 mM EGTA, 6% glycerol, 35 ng/ul poly-dIdC, 1% milk, 1 h, room temperature; Ap Aiptasia and Nv Nematostella (sea anemones) / Co Capsaspora / Aq Amphimedon (sponge) / Dm Drosophila / Hu human; RHD is the Rel homology domain; high values mean tight binding
Details in all cases: dsDNA, one strand shown

One assay deals with T1, GST-Ap-NF-kB RHD (Exaiptasia pallida (Aiptasia), UniProt A0A913YAJ5 2-422).
T1 sequence: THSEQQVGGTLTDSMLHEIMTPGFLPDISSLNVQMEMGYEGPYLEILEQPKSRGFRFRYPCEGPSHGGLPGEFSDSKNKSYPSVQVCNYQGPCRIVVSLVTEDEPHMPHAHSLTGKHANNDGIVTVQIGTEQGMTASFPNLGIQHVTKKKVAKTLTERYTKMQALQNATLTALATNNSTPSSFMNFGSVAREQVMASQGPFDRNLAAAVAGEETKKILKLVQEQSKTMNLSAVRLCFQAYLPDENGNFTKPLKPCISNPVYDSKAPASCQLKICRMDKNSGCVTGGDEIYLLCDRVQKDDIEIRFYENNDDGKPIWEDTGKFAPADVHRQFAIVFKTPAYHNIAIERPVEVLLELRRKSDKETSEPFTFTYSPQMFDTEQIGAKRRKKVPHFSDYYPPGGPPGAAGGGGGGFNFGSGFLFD

The target of assay [1] is T2, GST-Nv-NF-kB (Cys allele) (Nematostella vectensis, UniProt E5G601 2-411).
T2 sequence: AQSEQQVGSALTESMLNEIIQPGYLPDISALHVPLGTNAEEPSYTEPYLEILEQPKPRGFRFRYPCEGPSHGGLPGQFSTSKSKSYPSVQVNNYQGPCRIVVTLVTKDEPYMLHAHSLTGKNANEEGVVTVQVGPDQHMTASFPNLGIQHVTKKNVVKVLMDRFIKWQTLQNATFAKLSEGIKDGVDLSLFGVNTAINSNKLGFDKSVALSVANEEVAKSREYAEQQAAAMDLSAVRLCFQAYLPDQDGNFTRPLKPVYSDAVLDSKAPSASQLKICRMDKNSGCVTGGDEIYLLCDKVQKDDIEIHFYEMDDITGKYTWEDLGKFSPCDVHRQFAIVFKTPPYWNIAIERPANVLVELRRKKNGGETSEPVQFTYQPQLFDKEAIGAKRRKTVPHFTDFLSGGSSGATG

In assay [2] the target is T3, GST-Nv-NF-kB (Ser allele) (Nematostella vectensis, UniProt A7UNT2 2-411).
T3 sequence: T2 sequence with Q21R, C66S, S207N, E215Q, V217A, E225K, A268E, D399E

The target in another assay is T4, GST-Dm-Relish (Drosophila melanogaster, UniProt Q94527 99-473).
T4 sequence: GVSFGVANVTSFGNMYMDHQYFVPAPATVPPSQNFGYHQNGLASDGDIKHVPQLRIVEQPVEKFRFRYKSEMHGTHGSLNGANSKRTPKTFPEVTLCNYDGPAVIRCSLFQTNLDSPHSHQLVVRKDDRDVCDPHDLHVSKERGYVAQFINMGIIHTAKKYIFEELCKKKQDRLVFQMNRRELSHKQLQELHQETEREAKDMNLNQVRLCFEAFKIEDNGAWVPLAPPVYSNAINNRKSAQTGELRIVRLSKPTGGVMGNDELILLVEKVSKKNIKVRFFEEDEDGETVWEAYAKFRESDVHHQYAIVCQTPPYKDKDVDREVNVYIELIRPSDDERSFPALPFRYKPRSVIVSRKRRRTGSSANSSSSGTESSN

For the next assay, the target named is T5, GST-Aq-NF-kB (Amphimedon queenslandica, UniProt A9Y5G7 2-389).
T5 sequence: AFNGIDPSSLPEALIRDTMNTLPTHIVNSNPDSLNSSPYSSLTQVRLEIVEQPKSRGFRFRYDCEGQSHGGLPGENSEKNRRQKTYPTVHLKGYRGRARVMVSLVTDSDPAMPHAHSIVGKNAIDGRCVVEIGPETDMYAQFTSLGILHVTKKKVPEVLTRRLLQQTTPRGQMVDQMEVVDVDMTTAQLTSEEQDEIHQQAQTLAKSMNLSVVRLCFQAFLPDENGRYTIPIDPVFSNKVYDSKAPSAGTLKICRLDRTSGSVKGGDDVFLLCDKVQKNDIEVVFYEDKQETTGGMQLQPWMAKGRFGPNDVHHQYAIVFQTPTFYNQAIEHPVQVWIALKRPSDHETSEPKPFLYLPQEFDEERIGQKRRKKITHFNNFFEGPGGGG

The target of the next assay is GST-Hu-p50 (Homo sapiens, UniProt P19838 7-356).
Another assay concerns the target T6, GST-Co-NF-kB (Capsaspora owczarzaki, UniProt F1ARL5 200-546).
T6 sequence: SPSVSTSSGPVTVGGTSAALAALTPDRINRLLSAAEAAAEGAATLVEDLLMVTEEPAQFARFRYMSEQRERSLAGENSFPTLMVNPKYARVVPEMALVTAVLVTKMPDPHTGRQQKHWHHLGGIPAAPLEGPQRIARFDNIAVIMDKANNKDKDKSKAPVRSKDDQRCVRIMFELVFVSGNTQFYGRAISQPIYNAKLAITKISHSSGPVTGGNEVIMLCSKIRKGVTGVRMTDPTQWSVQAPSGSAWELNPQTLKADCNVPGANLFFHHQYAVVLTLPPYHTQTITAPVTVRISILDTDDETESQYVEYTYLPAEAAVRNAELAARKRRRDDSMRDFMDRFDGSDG

Substitutions are numbered along the chain they refer to.

Sequence of GST-Hu-p50 (P19838 7-356): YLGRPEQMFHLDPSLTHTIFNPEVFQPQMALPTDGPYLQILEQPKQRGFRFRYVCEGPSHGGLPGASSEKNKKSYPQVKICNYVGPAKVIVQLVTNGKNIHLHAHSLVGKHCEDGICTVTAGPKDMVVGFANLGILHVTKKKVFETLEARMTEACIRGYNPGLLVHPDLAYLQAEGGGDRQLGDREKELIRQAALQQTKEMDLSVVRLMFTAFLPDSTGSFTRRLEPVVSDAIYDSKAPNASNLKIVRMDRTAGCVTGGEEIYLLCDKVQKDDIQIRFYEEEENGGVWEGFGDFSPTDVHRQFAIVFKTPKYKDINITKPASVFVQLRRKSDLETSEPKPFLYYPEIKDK

As for “CCGATTAACATCAGAAACTCCCATGATGTTAATCGGGTCTTGATTCGCTTGACGCTGCTG”, the binding signal in the assay with GST-Ap-NF-kB RHD turned out to be 3.34 z-score; in assay [1], 3.45 z-score; in assay [2], 2.93 z-score; with GST-Dm-Relish it was 3.38 z-score; with GST-Aq-NF-kB it was 3.7 z-score; with GST-Hu-p50, 2.9 z-score.
Turning to “CCGATTAACATCAGGGCTTCCCCTGATGTTAATCGGGTCTTGATTCGCTTGACGCTGCTG”, the binding signal was 9.17 z-score with GST-Ap-NF-kB RHD; 10.8 z-score in assay [1]; 8.58 z-score in assay [2]; 4.03 z-score with GST-Co-NF-kB; 10.4 z-score with GST-Dm-Relish; 9.48 z-score with GST-Aq-NF-kB. The binding signal in the assay with GST-Hu-p50 came out at 6.74 z-score.
For the sequence “CCGATTAACATCATATGGGAAAATGATGTTAATCGGGTCTTGATTCGCTTGACGCTGCTG”, the binding signal came out at 1.55 z-score in the assay with GST-Ap-NF-kB RHD; 3.76 z-score in assay [1]; 4.82 z-score in assay [2]; 3.09 z-score in the assay with GST-Co-NF-kB; 1.12 z-score with GST-Dm-Relish; 2.17 z-score with GST-Aq-NF-kB. The sequence also displayed a binding signal in the assay with GST-Hu-p50 of 2.72 z-score.
Take “CCGATTAACATCAAGACTTTCCCTGATGTTAATCGGGTCTTGATTCGCTTGACGCTGCTG”: the binding signal in the assay with GST-Ap-NF-kB RHD is 4.06 z-score; in assay [1] it was 5.48 z-score; in assay [2] it was 5.59 z-score; with GST-Co-NF-kB, 2.92 z-score; in the assay with GST-Dm-Relish, 2.82 z-score; in the assay with GST-Aq-NF-kB it was 6.09 z-score. Also, the binding signal in the assay with GST-Hu-p50 worked out at 4.12 z-score.
With “CCGATTAACATCACGGTAATTCCTGATGTTAATCGGGTCTTGATTCGCTTGACGCTGCTG”, the binding signal with GST-Ap-NF-kB RHD worked out at 1.42 z-score; in assay [1], 2.05 z-score; in assay [2], 2.65 z-score; with GST-Dm-Relish it was 5.3 z-score; with GST-Aq-NF-kB, 4.04 z-score; with GST-Hu-p50 it was 1.7 z-score.
In the case of “CCGATTAACATCAGAAAAATACCTGATGTTAATCGGGTCTTGATTCGCTTGACGCTGCTG”, the binding signal in the assay with GST-Ap-NF-kB RHD was 1.31 z-score; in assay [1] it was 2.43 z-score; in assay [2], 3.74 z-score; with GST-Dm-Relish, 4.9 z-score; with GST-Aq-NF-kB, 3.17 z-score; with GST-Hu-p50, 3.16 z-score.
With “CCGATTAACATCAGGGACATACCTGATGTTAATCGGGTCTTGATTCGCTTGACGCTGCTG”, the binding signal in the assay with GST-Ap-NF-kB RHD stood at 2.52 z-score; in assay [1] it was 3.64 z-score; in assay [2], 1.01 z-score; with GST-Dm-Relish it was 3.64 z-score; with GST-Aq-NF-kB, 5.64 z-score; with GST-Hu-p50, 2.14 z-score.
In the case of “CCGATTAACATCAGAGAAGCCCCTGATGTTAATCGGGTCTTGATTCGCTTGACGCTGCTG”, the binding signal with GST-Ap-NF-kB RHD came out at 4.39 z-score; in assay [1], 5.41 z-score; in assay [2], 4.05 z-score; with GST-Dm-Relish, 3.44 z-score; in the assay with GST-Aq-NF-kB, 5.35 z-score; with GST-Hu-p50, 4.67 z-score.
On to “CCGATTAACATCAGGGACTTCCATGATGTTAATCGGGTCTTGATTCGCTTGACGCTGCTG”, for which the binding signal with GST-Ap-NF-kB RHD was found to be 5.02 z-score; in assay [1] it was 5.5 z-score; in assay [2], 5.01 z-score; in the assay with GST-Dm-Relish, 6.69 z-score; with GST-Aq-NF-kB it was 5.53 z-score; with GST-Hu-p50, 4.56 z-score.
With “CCGATTAACATCAGGGGTTTCTATGATGTTAATCGGGTCTTGATTCGCTTGACGCTGCTG”, the binding signal was determined as 5.36 z-score with GST-Ap-NF-kB RHD; 4.73 z-score in assay [1]; 4.67 z-score in assay [2]; 1.76 z-score with GST-Co-NF-kB; 5.29 z-score with GST-Dm-Relish; 4.5 z-score with GST-Aq-NF-kB. The same sequence yielded a binding signal with GST-Hu-p50 of 5.3 z-score.
For “CCGATTAACATCAGGGAGTTCACTGATGTTAATCGGGTCTTGATTCGCTTGACGCTGCTG”, the binding signal in the assay with GST-Ap-NF-kB RHD was 2.23 z-score; in assay [1], 2.42 z-score; in assay [2] it was 1.78 z-score; with GST-Dm-Relish, 5.79 z-score; with GST-Aq-NF-kB, 4.22 z-score; with GST-Hu-p50, 2.32 z-score.
With “CCGATTAACATCAGGAAAATCCCTGATGTTAATCGGGTCTTGATTCGCTTGACGCTGCTG”, the binding signal was determined as 5.62 z-score with GST-Ap-NF-kB RHD; 7.7 z-score in assay [1]; 4.73 z-score in assay [2]; 2.51 z-score with GST-Co-NF-kB; 7.08 z-score in the assay with GST-Dm-Relish; 8.07 z-score with GST-Aq-NF-kB. This sequence returned a binding signal in the assay with GST-Hu-p50 of 5.88 z-score.
